Drawing on PubChem BioAssay AID652174 (National Center for Advancing Translational Sciences (NCATS), 2013), this text covers Potency for 2 compounds.

Activity calls are given as the source filed them. The call rests on the fitted dose curve; in most records, active means well fitted curve in the direction sought with a large enough effect; inactive means no such curve, though single readings can be large or run the other way.

The target in the experiment is Ubiquitin carboxyl-terminal hydrolase 2 (Homo sapiens) (UniProt O75604). Description: Confirmation Assay for Inhibitors of Ubiquitin-specific Protease USP2a Using CHOP2 as the Reporter: SAR. The conditions noted are these: USP2 core, Ub-CHOP2 reporter, fluorescence 485/531. The text has this: Homeostasis of cellular proteins is maintained through a combination of synthesis and degradation. The pathway that accounts for the majority of protein degradation is the ubiquitin-proteasomal pathway. Ubiquitin (Ub) is highly conserved in all cells and the generation of a multi-Ub chain typically targets proteins for degradation by the proteasome. However, ubiquitination is highly reversible and dynamic. Deubiquitination, the reverse process, is catalyzed through the action of enzymes referred to as isopeptidases or deubiquitinating enzymes (DUBs). This group of enzymes is collectively responsible for maintaining adequate pools of free ubiquitin and regulating the ubiquitination status of cellular proteins. […] Thus, this coupled assay gives a fluorescent read-out at excitation/emission wavelengths of 485/531. […]
Sequence of Ubiquitin carboxyl-terminal hydrolase 2 (Homo sapiens) (O75604 whole entry, looked up): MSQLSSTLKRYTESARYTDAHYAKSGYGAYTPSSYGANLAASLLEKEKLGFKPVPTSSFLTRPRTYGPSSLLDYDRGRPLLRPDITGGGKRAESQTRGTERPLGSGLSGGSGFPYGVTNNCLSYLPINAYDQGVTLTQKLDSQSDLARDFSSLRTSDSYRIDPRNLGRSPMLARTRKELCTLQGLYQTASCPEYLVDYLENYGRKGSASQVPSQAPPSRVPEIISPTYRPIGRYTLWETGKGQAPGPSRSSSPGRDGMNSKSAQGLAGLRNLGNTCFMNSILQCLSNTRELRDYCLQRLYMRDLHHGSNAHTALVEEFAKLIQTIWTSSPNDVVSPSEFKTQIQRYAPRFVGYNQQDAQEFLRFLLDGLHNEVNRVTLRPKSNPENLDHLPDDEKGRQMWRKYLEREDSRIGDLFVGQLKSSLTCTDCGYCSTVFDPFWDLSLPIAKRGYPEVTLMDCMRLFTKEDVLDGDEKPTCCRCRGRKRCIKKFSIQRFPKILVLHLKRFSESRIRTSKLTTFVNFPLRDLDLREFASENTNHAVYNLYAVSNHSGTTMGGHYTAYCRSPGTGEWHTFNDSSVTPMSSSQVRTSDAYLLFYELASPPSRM
The assay buffer, prepared fresh at the day of the assay, contains 20mM Tris-HCl pH 8.0, 2mM CaCl2, 2mM beta-Mercaptoethanol, 0.05% CHAPS. […] Plates were read after 60min RT incubation on a ViewLux (Perkin Elmer) plate reader using the following wavelengths Ex 485nm /Em 531nm. […] Concentration-response curves were fitted to the normalized data and the concentration-response curves were then classified based on curve quality (r2), response magnitude and degree of measured activity. The time zero reading was used to flag fluorescence artifacts. […]
As to `Cc1ccc(S(=O)(=O)Nc2ccccc2C(=O)Nc2nc(-c3ccccc3)cs2)cc1`, the Potency is 11.3 µM (active). Regarding `Cc1ccc(S(=O)(=O)Nc2ccccc2C(=O)Nc2nc(-c3ccc(Cl)cc3)cs2)cc1`, the Potency was 5.65 µM (active).
